Outcome and AC50 data for 5 molecules are collected here from PubChem BioAssay (EPA / NIEHS).

Records with an inconclusive call do not appear. The source made the active and inactive calls. Rule for the calls, unless noted: active = hit-call score of the fitted dose curve at least 0.9, where 1 is the maximum; inactive = score below 0.9.

The target in assay [1] is Glucocorticoid receptor (Homo sapiens) (UniProt P04150). The experiment in a line: ATG_GR_TRANS: Attagene TRANS-FACTORIAL HepG2 Assay for human Glucocorticoid Receptor (GR) (AID 2282978; active = hit-call score of the fitted dose curve at least 0.9, where 1 is the maximum;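 note: activators score as hits since higher reporter transcript over DMSO is fitted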). Conditions: HepG2 Attagene TRANS GR reporter, mRNA transcription. An outline of the steps:
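HepG2 transient transfection, multiple reporter units, GAL4-UAS under NR-GAL4 chimera control. 24 h treatment. Reporter mRNA by RT-PCR/CE fluorescence, DMSO as negative control.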

The target in assay [2] is Bile acid receptor (Homo sapiens) (UniProt Q96RI1). The experiment in a line: ATG_FXR_TRANS: Attagene TRANS-FACTORIAL HepG2 Assay for Farnesoid X Receptor (FXR) (AID 2282979; active = hit-call score of the fitted dose curve at least 0.9, where 1 is the maximum;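 note: hits raise reporter mRNA above DMSO so AC50 marks FXR activation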). To be noted: HepG2 Attagene TRANS FXR-GAL4 reporter transcription. An outline of the steps:
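HepG2 cells were transiently transfected with GAL4-UAS reporters driven by chimeric NR-Gal4 proteins and dosed for 24 h. Reporter mRNA was quantified by RT-PCR, fluorescent labelling, HpaI digestion and capillary electrophoresis, with gain of signal scored versus DMSO.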

The target of assay [3] is Hepatocyte nuclear factor 4-alpha (Homo sapiens) (UniProt P41235). In words: ATG_HNF4a_TRANS: Attagene TRANS-FACTORIAL HepG2 Assay for human Hepatocyte Nuclear Factor 4 alpha (HNF4a) (AID 2282982; active = hit-call score of the fitted dose curve at least 0.9, where 1 is the maximum). Conditions: HepG2 HNF4a transactivation reporter, mRNA readout. An outline of the steps:
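HepG2 cells transiently transfected with multiplexed GAL4-UAS reporter units responsive to chimeric NR-GAL4 proteins; compound exposure 24 h. Reporter mRNA quantified by RT-PCR, 6-FAM labelling, HpaI digestion and capillary electrophoresis; gain of signal versus DMSO baseline.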

Assay [4] can be described thus: ATG_M_06_TRANS: Attagene TRANS-FACTORIAL HepG2 Assay for M06 Transcription Factor (Internal Marker) (AID 2282983; active = hit-call score of the fitted dose curve at least 0.9, where 1 is the maximum;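 note: reporter transcript level by RT-PCR then capillary electrophoresis fluorescence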). Conditions: HepG2 Attagene TRANS M06 internal marker reporter. A digest of the protocol:
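HepG2 cells transiently transfected with GAL4-UAS multiple reporter units, dosed 24 h. Reporter RNA reverse-transcribed, PCR-amplified, 6-FAM-labeled, HpaI-digested and quantified by capillary electrophoresis; this internal-marker signal fitted upward relative to DMSO.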

For assay [5], the target named is Transcriptional activator Myb (Homo sapiens) (UniProt P10242). In words: ATG_Myb_CIS: Attagene CIS-FACTORIAL HepG2 Assay for human Myeloblastosis (Myb) Proto-Oncogene Transcription Factor (AID 2282986). Conditions: HepG2 Attagene CIS-FACTORIAL Myb reporter transcription; actives raise or lower the signal. A digest of the protocol: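 Multiplexed cis-reporter system in HepG2: transient transfection, 24 h treatment, mRNA readout by RT-PCR and capillary electrophoresis. Both increases and decreases are scored versus DMSO negative control.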

The target of assay [6] is Nuclear respiratory factor 1 (Homo sapiens) (UniProt Q16656). In words: ATG_NRF1_CIS: Attagene CIS-FACTORIAL HepG2 Assay for human Nuclear Respiratory Factor 1 (NRF1) Orphan Gene (AID 2282987). Conditions: HepG2 NRF1 cis-element reporter, Attagene multiplex; actives raise or lower the signal. A digest of the protocol:
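Endogenous factor activity was captured via cis-element-driven reporter transcripts in HepG2 cells. Following 24 h chemical treatment, transcripts were quantified by RT-PCR and capillary electrophoresis.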

Assay [7] can be described thus: ATG_NFI_CIS: Attagene CIS-FACTORIAL HepG2 Assay for human Nuclear Factor I (NFI) (AID 2282989). To be noted: HepG2 cis-regulatory reporter, NFI response element transcription; actives raise or lower the signal. A digest of the protocol: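 After transient transfection of HepG2 with cis-promoter reporter constructs and 24 h dosing, RNA is reverse-transcribed, amplified, 6-FAM end-labelled and HpaI-digested before capillary analysis. Bidirectional curve fitting against DMSO.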

Assay [8] concerns the target Myc proto-oncogene protein (Homo sapiens) (UniProt P01106). The experiment in a line: ATG_Myc_CIS: Attagene CIS-FACTORIAL HepG2 Assay for human Myelocytomatosis (Myc) Proto-Oncogene Transcription Factor (AID 2282990). Conditions: HepG2, Attagene cis-reporter transcription factor activity; actives raise or lower the signal. A digest of the protocol: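 HepG2 cells transiently transfected with multiple cis-promoter-driven reporter transcription units, so endogenous TF activity is read. After 24 h compound exposure, reporter mRNA was quantified by RT-PCR, 6-FAM labelling, HpaI digestion and capillary electrophoresis; bidirectional fit versus DMSO.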

A short description of assay [9]: ATG_NF_kB_CIS: Attagene CIS-FACTORIAL HepG2 Assay for human Nuclear Factor Kappa B (NF-kB) (AID 2282991). Conditions: HepG2 Attagene cis-factorial NF-kB reporter mRNA; actives raise or lower the signal. An outline of the steps: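 After 24 h compound incubation, transfected HepG2 cells yield total RNA; reporter cDNA is PCR-amplified, end-labelled with 6-FAM, HpaI-digested and analysed on a genetic analyser. Endogenous factor activity, DMSO-referenced bidirectional fit.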

The nature of assay [10]: ATG_NRF2_ARE_CIS: Attagene CIS-FACTORIAL HepG2 Assay for human Nuclear Factor Erythroid 2 Related Factor 2 (NFR2) response to Antioxidant Response Elements (ARE) (AID 2282992). Conditions: HepG2 Attagene ARE/NRF2 reporter, transcription factor activity; actives raise or lower the signal. An outline of the steps:
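Cis-factorial assay: transfected HepG2 reporter library, 24 h dosing, mRNA readout via RT-PCR/CE; DMSO-referenced bidirectional analysis.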

Assay [11] deals with Cellular tumor antigen p53 (Homo sapiens) (UniProt P04637). The experiment in a line: ATG_p53_CIS: Attagene CIS-FACTORIAL HepG2 Assay for human p53 Transcription Factor (AID 2282994). To be noted: HepG2 p53 cis-element reporter, Attagene mRNA; actives raise or lower the signal. A digest of the protocol: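 Using HepG2 hepatoma cells carrying cis-acting multiplexed reporters, mRNA induction is detected after a 24 h exposure. Gain- and loss-of-signal responses are fitted relative to DMSO-treated cells.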

For assay [12], the target named is Oxysterols receptor LXR-alpha (Homo sapiens) (UniProt Q13133). In words: ATG_LXRa_TRANS: Attagene TRANS-FACTORIAL HepG2 Assay for human Liver X Receptor alpha (LXRa) (AID 2282980; active = hit-call score of the fitted dose curve at least 0.9, where 1 is the maximum). To be noted: HepG2 Attagene TRANS reporter, LXRa transactivation. A digest of the protocol:
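HepG2 cells transiently transfected with GAL4-UAS reporter units for chimeric NR-Gal4 proteins, exposed to chemicals for 24 h. Reporter mRNA quantified by RT-PCR and capillary electrophoresis; gain of signal fitted relative to DMSO.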

Assay [13] in a line: ATG_M_32_TRANS: Attagene TRANS-FACTORIAL HepG2 Assay for M32 Transcription Factor (Internal Marker) (AID 2282984; active = hit-call score of the fitted dose curve at least 0.9, where 1 is the maximum;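 note: transcript level of a background control reporter unit measured by RT-PCR and capillary electrophoresis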). Conditions: HepG2 Attagene TRANS M32 internal marker reporter. A digest of the protocol: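 HepG2 cells transiently transfected with multiple GAL4-UAS reporter transcription units, dosed for 24 hours; reporter mRNA quantified by RT-PCR, 6-FAM primer extension, HpaI digestion and capillary electrophoresis. Gain-of-signal fitted versus DMSO baseline; internal background-control marker.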

Assay [14] deals with Nuclear receptor subfamily 4 group A member 2 (Homo sapiens) (UniProt P43354). In words: ATG_NURR1_TRANS: Attagene TRANS-FACTORIAL HepG2 Assay for human Nuclear Receptor Related Protein 1 (NURR1) (AID 2282985; active = hit-call score of the fitted dose curve at least 0.9, where 1 is the maximum). To be noted: HepG2 Attagene TRANS reporter, mRNA readout. A digest of the protocol:
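HepG2 cells transiently transfected with GAL4-UAS reporter units and chimeric NR-Gal4 constructs; chemical exposure 24 h. Reporter mRNA quantified by RT-PCR, fluorescent labelling and capillary electrophoresis; gain of signal fitted relative to DMSO baseline.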

A short description of assay [15]: ATG_Oct_MLP_CIS: Attagene CIS-FACTORIAL HepG2 Assay for human Octamer-Binding Transcription Factor (Oct) (AID 2282993). Conditions: HepG2 Attagene cis-factorial Oct reporter, mRNA; actives raise or lower the signal. A digest of the protocol: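 Cells of the HepG2 line express promoter-controlled reporter sequences whose mRNA levels, after 24 h treatment, are measured by RT-PCR and capillary electrophoresis. Increases and decreases are scored relative to DMSO.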

The nature of assay [16]: BSK_3C_TissueFactor: BioMAP Diversity Plus: 3C Assay for Tissue Factor Biomarker Activity (AID 2282997). Conditions: BioMAP 3C HUVEC, tissue factor biomarker readout; actives raise or lower the signal. An outline of the steps:
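HUVEC were treated 24 h, then surface tissue factor measured by ELISA and fitted bidirectionally against DMSO. Parallel SRB total-protein staining assessed overt cytotoxicity at the same time point.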

Assay [17] in a line: BSK_3C_uPAR: BioMAP Diversity Plus: 3C Assay for Urokinase-type plasminogen activator receptor (uPAR) Biomarker Activity (AID 2282998). Conditions: BioMAP 3C HUVEC, uPAR biomarker ELISA; actives raise or lower the signal. An outline of the steps:
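Endothelial primary cells of human umbilical vein origin received test chemical; 24 h later uPAR was assayed by ELISA. Fitting was bidirectional, DMSO as negative control.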
Background: An ELISA detects its analyte on a solid surface through an enzyme-linked reagent.

The target in assay [18] is Oxysterols receptor LXR-beta (Homo sapiens) (UniProt P55055). The experiment in a line: ATG_LXRb_TRANS: Attagene TRANS-FACTORIAL HepG2 Assay for human Liver X Receptor beta (LXRb) (AID 2282981; active = hit-call score of the fitted dose curve at least 0.9, where 1 is the maximum). Conditions: HepG2 Attagene TRANS GAL4-LXRb reporter, mRNA. An outline of the steps: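 HepG2 cells transiently transfected with multiple reporter transcription units carrying chimeric NR-Gal4 proteins acting on GAL4-UAS reporters; compound exposure 24 h. Reporter mRNA quantified by RT-PCR, 6-FAM labelling, HpaI digestion and capillary electrophoresis; gain of signal versus DMSO.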

Assay [19] in a line: BSK_3C_VCAM1: BioMAP Diversity Plus: 3C Assay for Vascular cell adhesion molecule 1 (VCAM1) Biomarker Activity (AID 2282999). Conditions: BioMAP 3C HUVEC, VCAM1 ELISA, cytokine-stimulated; actives raise or lower the signal. A digest of the protocol: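 Human umbilical vein endothelial cells were dosed with compound for 24 h, after which cell-surface VCAM-1 was quantified by ELISA. Bidirectional curve fitting used DMSO as negative control and activity baseline.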

Bile acid receptor (Homo sapiens), sequence (Q96RI1 whole entry, looked up, the tested form may be a part): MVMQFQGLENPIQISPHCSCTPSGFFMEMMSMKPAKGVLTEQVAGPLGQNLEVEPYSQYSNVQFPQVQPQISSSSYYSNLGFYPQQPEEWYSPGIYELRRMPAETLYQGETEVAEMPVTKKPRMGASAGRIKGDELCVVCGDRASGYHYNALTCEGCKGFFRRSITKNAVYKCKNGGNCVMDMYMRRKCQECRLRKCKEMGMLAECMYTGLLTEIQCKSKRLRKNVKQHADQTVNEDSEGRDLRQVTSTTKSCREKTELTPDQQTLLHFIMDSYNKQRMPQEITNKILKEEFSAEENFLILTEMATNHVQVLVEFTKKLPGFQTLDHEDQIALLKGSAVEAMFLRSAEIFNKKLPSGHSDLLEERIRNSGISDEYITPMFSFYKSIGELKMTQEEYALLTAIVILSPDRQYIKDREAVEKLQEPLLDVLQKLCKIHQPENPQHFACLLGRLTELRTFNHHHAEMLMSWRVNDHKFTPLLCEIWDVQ
Glucocorticoid receptor (Homo sapiens), sequence (P04150 whole entry, looked up, the tested form may be a part): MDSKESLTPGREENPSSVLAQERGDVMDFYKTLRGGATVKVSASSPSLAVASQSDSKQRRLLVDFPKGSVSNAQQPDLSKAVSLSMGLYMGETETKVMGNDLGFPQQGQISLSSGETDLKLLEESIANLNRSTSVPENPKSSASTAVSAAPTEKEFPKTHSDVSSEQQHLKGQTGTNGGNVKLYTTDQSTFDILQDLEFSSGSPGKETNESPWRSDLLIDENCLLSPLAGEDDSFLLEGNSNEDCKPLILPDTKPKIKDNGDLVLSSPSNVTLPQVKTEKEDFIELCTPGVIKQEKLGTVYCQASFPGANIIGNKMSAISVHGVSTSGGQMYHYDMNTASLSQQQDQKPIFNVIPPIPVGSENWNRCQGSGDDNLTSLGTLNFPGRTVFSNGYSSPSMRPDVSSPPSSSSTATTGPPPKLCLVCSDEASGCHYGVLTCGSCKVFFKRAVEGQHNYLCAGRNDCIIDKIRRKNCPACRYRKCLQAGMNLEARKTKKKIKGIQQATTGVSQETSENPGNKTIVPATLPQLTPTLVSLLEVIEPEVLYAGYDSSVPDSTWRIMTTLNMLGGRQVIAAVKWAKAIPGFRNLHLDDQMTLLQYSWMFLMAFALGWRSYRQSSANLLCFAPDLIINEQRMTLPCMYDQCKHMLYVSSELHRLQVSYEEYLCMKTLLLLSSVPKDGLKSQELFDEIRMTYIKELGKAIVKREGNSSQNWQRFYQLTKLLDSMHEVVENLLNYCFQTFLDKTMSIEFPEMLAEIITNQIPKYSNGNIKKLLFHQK
Cellular tumor antigen p53 (Homo sapiens), sequence (P04637 whole entry, looked up): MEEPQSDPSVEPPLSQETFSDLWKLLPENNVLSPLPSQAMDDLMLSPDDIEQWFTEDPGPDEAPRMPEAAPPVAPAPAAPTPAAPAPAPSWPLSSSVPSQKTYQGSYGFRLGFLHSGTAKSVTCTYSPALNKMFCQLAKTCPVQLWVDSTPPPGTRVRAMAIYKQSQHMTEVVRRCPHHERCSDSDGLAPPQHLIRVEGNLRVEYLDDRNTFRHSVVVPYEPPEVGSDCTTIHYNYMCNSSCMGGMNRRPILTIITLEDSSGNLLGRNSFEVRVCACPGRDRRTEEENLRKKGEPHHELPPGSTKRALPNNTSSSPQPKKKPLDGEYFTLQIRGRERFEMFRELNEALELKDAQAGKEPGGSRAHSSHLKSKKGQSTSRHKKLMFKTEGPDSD
Nuclear respiratory factor 1 (Homo sapiens), sequence (Q16656 whole entry, looked up): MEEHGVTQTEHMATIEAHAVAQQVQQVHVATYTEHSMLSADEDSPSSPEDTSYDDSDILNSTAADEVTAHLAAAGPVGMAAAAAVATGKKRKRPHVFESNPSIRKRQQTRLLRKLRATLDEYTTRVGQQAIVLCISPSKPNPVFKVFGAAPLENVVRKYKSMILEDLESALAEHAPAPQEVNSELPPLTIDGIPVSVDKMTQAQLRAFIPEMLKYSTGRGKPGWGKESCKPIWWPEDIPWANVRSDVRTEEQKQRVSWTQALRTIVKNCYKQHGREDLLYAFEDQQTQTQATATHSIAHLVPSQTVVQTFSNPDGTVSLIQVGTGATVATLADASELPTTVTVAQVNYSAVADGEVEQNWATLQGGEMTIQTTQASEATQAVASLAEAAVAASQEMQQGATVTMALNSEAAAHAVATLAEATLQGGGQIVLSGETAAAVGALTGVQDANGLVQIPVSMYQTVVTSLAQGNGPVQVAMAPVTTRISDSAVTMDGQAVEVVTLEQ
Transcriptional activator Myb (Homo sapiens), sequence (P10242 whole entry, looked up): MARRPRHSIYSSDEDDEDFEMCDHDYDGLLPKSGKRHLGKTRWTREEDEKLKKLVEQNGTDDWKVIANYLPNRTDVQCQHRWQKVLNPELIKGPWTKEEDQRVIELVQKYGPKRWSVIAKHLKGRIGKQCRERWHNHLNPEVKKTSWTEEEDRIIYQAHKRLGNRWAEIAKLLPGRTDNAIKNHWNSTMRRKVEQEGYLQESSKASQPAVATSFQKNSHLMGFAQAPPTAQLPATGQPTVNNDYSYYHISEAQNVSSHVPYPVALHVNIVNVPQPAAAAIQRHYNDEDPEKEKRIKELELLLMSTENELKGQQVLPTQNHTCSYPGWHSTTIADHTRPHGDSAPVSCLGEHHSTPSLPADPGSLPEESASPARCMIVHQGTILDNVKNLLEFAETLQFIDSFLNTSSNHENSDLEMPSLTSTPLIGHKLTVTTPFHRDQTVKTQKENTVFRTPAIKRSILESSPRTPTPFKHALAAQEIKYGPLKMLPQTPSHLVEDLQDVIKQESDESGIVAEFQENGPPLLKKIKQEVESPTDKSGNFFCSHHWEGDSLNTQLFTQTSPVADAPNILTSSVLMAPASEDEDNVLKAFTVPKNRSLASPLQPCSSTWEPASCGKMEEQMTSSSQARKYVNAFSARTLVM
Myc proto-oncogene protein (Homo sapiens), sequence (P01106 whole entry, looked up): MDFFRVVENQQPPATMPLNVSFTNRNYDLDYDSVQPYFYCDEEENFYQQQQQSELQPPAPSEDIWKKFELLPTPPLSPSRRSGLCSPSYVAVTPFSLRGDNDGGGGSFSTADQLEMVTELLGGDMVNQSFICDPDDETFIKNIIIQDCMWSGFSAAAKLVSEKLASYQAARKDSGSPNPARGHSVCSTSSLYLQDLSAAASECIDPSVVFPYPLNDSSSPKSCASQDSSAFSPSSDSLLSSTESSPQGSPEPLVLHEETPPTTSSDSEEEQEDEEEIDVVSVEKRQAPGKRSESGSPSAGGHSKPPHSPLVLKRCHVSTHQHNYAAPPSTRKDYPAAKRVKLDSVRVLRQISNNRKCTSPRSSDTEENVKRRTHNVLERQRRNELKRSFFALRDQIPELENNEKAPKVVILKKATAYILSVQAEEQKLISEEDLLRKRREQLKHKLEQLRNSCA
Oxysterols receptor LXR-beta (Homo sapiens), sequence (P55055 whole entry, looked up, the tested form may be a part): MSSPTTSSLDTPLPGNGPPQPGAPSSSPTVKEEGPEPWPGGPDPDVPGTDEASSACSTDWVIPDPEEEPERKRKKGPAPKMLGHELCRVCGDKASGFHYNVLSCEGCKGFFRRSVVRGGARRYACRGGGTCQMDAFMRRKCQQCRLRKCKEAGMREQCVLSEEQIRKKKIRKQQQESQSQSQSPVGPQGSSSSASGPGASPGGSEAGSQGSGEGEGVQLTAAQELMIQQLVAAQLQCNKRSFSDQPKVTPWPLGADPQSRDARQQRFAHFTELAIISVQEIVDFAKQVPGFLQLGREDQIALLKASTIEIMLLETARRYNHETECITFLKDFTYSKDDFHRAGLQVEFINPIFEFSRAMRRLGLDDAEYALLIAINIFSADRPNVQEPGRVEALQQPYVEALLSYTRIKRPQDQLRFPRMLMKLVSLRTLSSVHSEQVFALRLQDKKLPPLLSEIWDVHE
Nuclear receptor subfamily 4 group A member 2 (Homo sapiens), sequence (P43354 whole entry, looked up, the tested form may be a part): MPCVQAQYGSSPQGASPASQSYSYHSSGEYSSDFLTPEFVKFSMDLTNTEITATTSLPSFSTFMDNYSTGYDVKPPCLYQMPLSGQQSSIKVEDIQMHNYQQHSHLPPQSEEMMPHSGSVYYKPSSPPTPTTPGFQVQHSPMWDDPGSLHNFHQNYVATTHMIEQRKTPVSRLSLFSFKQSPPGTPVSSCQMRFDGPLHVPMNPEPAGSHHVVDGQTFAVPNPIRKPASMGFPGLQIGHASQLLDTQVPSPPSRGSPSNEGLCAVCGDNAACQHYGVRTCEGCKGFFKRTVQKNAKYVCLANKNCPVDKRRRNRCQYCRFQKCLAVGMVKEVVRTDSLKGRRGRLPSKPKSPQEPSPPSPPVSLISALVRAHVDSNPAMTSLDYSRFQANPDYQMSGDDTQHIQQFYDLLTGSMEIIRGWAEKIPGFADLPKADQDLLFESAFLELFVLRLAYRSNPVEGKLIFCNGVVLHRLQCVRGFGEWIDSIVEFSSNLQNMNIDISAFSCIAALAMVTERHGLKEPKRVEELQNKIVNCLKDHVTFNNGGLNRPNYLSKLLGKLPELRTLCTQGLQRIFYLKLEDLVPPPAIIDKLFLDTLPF
Oxysterols receptor LXR-alpha (Homo sapiens), sequence (Q13133 whole entry, looked up, the tested form may be a part): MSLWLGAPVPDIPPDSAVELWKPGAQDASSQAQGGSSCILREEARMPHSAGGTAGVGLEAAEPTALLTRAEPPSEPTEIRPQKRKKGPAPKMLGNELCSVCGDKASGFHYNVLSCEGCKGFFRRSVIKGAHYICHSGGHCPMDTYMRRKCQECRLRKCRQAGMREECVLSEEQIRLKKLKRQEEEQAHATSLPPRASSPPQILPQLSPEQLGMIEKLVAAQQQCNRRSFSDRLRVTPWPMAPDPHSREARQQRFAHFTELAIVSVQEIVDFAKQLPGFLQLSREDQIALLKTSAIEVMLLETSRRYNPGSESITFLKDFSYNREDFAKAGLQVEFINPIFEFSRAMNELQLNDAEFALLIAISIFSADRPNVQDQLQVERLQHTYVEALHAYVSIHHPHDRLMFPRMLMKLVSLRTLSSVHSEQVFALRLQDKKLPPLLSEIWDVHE

With `CSc1ccc(Cl)cc1`, the outcome in assay [1], in [2], in assay [3], in assay [4], in assay [5] and in assay [6] was inactive. Further, the result in assay [7], in assay [8], in [9], in assay [10] and in [11] was inactive.

For the molecule `O=S(=O)(O)CCC(F)(F)C(F)(F)C(F)(F)C(F)(F)C(F)(F)C(F)(F)C(F)(F)C(F)(F)F`, the outcome in assay [1], in assay [12], in [13], in assay [14], in assay [5] and in [6] was inactive. Moreover, the molecule was classed as inactive in assay [7], in assay [8], in [9], in [15], in assay [16] and in assay [17]. The AC50 (in general, the midpoint of the concentration-response curve, whichever way the signal moves) is 40 µM (active) in assay [2] and 91.8 µM (active) in assay [10].

In the case of `OCC(F)(F)C(F)(F)C(F)(F)C(F)(F)C(F)(F)C(F)(F)CO`, the molecule was classed as inactive in assay [1], in [2], in assay [12], in assay [18], in assay [4] and in assay [13]. Also, the molecule was classed as inactive in [14], in [5], in assay [6], in assay [7], in assay [8] and in assay [9]. The outcome in [10], in [15], in assay [16], in assay [17] and in assay [19] was inactive.

As to `C=CCOC(=O)CC(C)C`, the molecule was classed as inactive in assay [1], in assay [2], in assay [18], in assay [4], in assay [13] and in assay [5]. Moreover, the call in [6], in [7], in [8], in [9], in assay [10] and in assay [15] was inactive. The molecule was called inactive in [11].

For the molecule `COC(=O)c1ccc(C=O)cc1`, the molecule was classed as inactive in assay [1], in [2], in assay [18], in assay [13], in assay [5] and in assay [6]. For the same molecule, the result in assay [7], in assay [8], in [9], in assay [10], in [15] and in assay [11] was inactive.
